# Source: PubChem BioAssay (NCI)
# About 79,000 compounds went through this panel and 15% of them were active in at least one assay; those are over-represented in the sample as a whole. Values without a mark were called inactive. Active and inactive are the calls of the source. No stated cut-off is given here; in the data, active means growth inhibition above about 70%; inactive means the rest.
# Key:
# [1] = NCI Yeast Anticancer Drug Screen. Data for the wt1 strain (AID 149);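 further: 0% = growth of vehicle-treated wt1 cultures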; conditions: S. cerevisiae wt1 strain (SPY 50644) growth inhibition, stronger effect = higher value
# Summary of the method: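 Vehicle-normalised growth inhibition; strain wt1; compound exposure.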
# [2] = NCI Yeast Anticancer Drug Screen. Data for the rad50EPP+ strain (AID 151);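 further: 0% = growth of vehicle-treated control cultures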; conditions: S. cerevisiae rad50 mutant strain, stronger effect = higher value
# Summary of the method: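 Growth inhibition read against vehicle controls in rad50EPP+ yeast, a strain altered in DNA damage repair, after compound exposure.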
# [3] = NCI Yeast Anticancer Drug Screen. Data for the mgt1 strain (AID 153); conditions: S. cerevisiae mgt1 mutant growth inhibition, stronger effect = higher value
# Summary of the method: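 mgt1 yeast grown with test compound; read-out is growth inhibition versus vehicle-treated cultures.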
# [4] = NCI Yeast Anticancer Drug Screen. Data for the rad50 strain (AID 155);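 further: 0% = growth of vehicle-only cultures of the same strain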; conditions: S. cerevisiae rad50 strain growth inhibition, stronger effect = higher value
# Summary of the method: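 A DNA repair-deficient yeast mutant serves as the test organism; compound-induced growth inhibition is calculated against vehicle-treated cells.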
# [5] = NCI Yeast Anticancer Drug Screen. Data for the mec2-1 strain (AID 157); conditions: S. cerevisiae mec2-1 strain, stronger effect = higher value
# Summary of the method: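 Yeast mec2-1 mutant treated with compound. Readout: growth inhibition vs vehicle controls.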
# [6] = NCI Yeast Anticancer Drug Screen. Data for the rad14 strain (AID 159);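 further: 0% = growth of vehicle-treated control cultures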; conditions: S. cerevisiae rad14 strain growth inhibition, stronger effect = higher value
# Summary of the method: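 Vehicle-treated cultures served as the baseline for growth inhibition of a DNA repair-mutant yeast strain exposed to each compound.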
# [7] = NCI Yeast Anticancer Drug Screen. Data for the sgs1 mgt1 strain (AID 161);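 further: 0% = growth of cultures given vehicle only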; conditions: S. cerevisiae sgs1 mgt1 strain, stronger effect = higher value
# Summary of the method: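 Read-out: growth inhibition vs vehicle controls. Cells: mutant yeast strain deficient in DNA damage repair.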
# [8] = NCI Yeast Anticancer Drug Screen. Data for the CLN2oe strain (AID 163);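 further: 0% = growth of vehicle-only control cultures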; conditions: S. cerevisiae CLN2oe strain, stronger effect = higher value
# Summary of the method: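 Read-out: yeast growth inhibition, expressed relative to vehicle-only controls. The strain bears an engineered cell-cycle alteration.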
# [9] = NCI Yeast Anticancer Drug Screen. Data for the cln2 rad14 strain (AID 165);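 further: 0% = growth equal to vehicle treated cultures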; conditions: S. cerevisiae cln2 rad14 strain, stronger effect = higher value
# Summary of the method: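 cln2 rad14 yeast strain; compound exposure; growth inhibition read vs vehicle controls.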
# [10] = NCI Yeast Anticancer Drug Screen. Data for the bub3 strain (AID 167); conditions: S. cerevisiae bub3 mutant strain, stronger effect = higher value
# Summary of the method: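 Inhibition values come from growth of compound-treated mutant yeast normalised to vehicle-treated controls.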
# [11] = NCI Yeast Anticancer Drug Screen. Data for the wt2 strain (AID 169);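 further: 0% = growth of vehicle-treated yeast cultures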; conditions: S. cerevisiae wt2 strain growth inhibition, stronger effect = higher value
# Summary of the method: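 Read-out: growth inhibition versus vehicle-treated control cultures after compound exposure of the yeast strain.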
# [12] = NCI Yeast Anticancer Drug Screen. Data for the mlh1 strain (AID 171);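 further: 0% = growth of vehicle-treated control cultures of the same strain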; conditions: S. cerevisiae mlh1 strain growth inhibition, stronger effect = higher value
# Summary of the method: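 Read-out: growth inhibition versus vehicle controls. Strain: engineered yeast with a defined DNA repair or cell cycle defect, compound-treated.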
# [13] = NCI Yeast Anticancer Drug Screen. Data for the sgs1 strain (AID 173);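 further: 0% = growth of vehicle-only control cultures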; conditions: S. cerevisiae sgs1 mutant, stronger effect = higher value
# Summary of the method: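 Read-out: yeast growth inhibition relative to vehicle controls, following compound exposure of a strain with a defined DNA repair/cell cycle alteration.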
# [14] = NCI Yeast Anticancer Drug Screen. Data for the mlh1 rad18 strain (AID 175); conditions: S. cerevisiae mlh1 rad18 strain growth inhibition, stronger effect = higher value
# Summary of the method: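 Yeast w/ defined DNA-repair lesions; compound exposure; growth vs vehicle controls → % inhibition.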
# [15] = NCI Yeast Anticancer Drug Screen. Data for the rad18 strain (AID 177); conditions: S. cerevisiae rad18 mutant growth inhibition, stronger effect = higher value
# Summary of the method: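 Readout: growth inhibition vs vehicle controls. Cells: genetically altered yeast strain, DNA repair defect.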
# [16] = at 5.0 µM (retest, dose inferred, filed as 0.5)
# [17] = at 50.0 µM (retest, dose inferred, filed as 5.0)
structure (smiles),measurement,setting,value
Nc1nnc(N)n1-n1c(N)nnc1N,growth inhibition,[1]; at 1.2 µM,-1%
same,growth inhibition,[1]; at 3.7 µM,2%
same,growth inhibition,[1]; at 11.0 µM,-2%
same,growth inhibition,[1]; at 33.0 µM,-2%
same,growth inhibition,[1]; at 100.0 µM,2%
same,growth inhibition,[2]; at 1.2 µM,1%
same,growth inhibition,[2]; at 3.7 µM,0%
same,growth inhibition,[2]; at 11.0 µM,-5%
same,growth inhibition,[2]; at 33.0 µM,-14%
same,growth inhibition,[2]; at 100.0 µM,-16%
same,growth inhibition,[3]; at 1.2 µM,-3%
same,growth inhibition,[3]; at 3.7 µM,-4%
same,growth inhibition,[3]; at 11.0 µM,-4%
same,growth inhibition,[3]; at 33.0 µM,-2%
same,growth inhibition,[3]; at 100.0 µM,1%
same,growth inhibition,[4]; at 1.2 µM,-3%
same,growth inhibition,[4]; at 3.7 µM,-1%
same,growth inhibition,[4]; [16],-8%
same,growth inhibition,[4]; at 11.0 µM,-3%
same,growth inhibition,[4]; at 33.0 µM,1%
same,growth inhibition,[4]; [17],92% (active)
same,growth inhibition,[4]; at 50.0 µM,56.1%
same,growth inhibition,[4]; at 100.0 µM,9%
same,growth inhibition,[5]; at 1.2 µM,1%
same,growth inhibition,[5]; at 3.7 µM,3%
same,growth inhibition,[5]; [16],-22%
same,growth inhibition,[5]; at 11.0 µM,4%
same,growth inhibition,[5]; at 33.0 µM,4%
same,growth inhibition,[5]; [17],36%
same,growth inhibition,[5]; at 50.0 µM,11.8%
same,growth inhibition,[5]; at 100.0 µM,2%
same,growth inhibition,[6]; at 1.2 µM,-3%
same,growth inhibition,[6]; at 3.7 µM,-3%
same,growth inhibition,[6]; at 11.0 µM,-4%
same,growth inhibition,[6]; at 33.0 µM,-6%
same,growth inhibition,[6]; at 100.0 µM,0%
same,growth inhibition,[7]; [16],2%
same,growth inhibition,[7]; [17],89% (active)
same,growth inhibition,[7]; at 50.0 µM,27.9%
same,growth inhibition,[8]; at 1.2 µM,-3%
same,growth inhibition,[8]; at 3.7 µM,-14%
same,growth inhibition,[8]; at 11.0 µM,-8%
same,growth inhibition,[8]; at 33.0 µM,-6%
same,growth inhibition,[8]; at 100.0 µM,-4%
same,growth inhibition,[9]; [16],-2%
same,growth inhibition,[9]; [17],31%
same,growth inhibition,[9]; at 50.0 µM,-13.2%
same,growth inhibition,[10]; at 1.2 µM,-1%
same,growth inhibition,[10]; at 3.7 µM,-1%
same,growth inhibition,[10]; [16],-18%
same,growth inhibition,[10]; at 11.0 µM,2%
same,growth inhibition,[10]; at 33.0 µM,3%
same,growth inhibition,[10]; [17],57%
same,growth inhibition,[10]; at 50.0 µM,1.05%
same,growth inhibition,[10]; at 100.0 µM,0%
same,growth inhibition,[11]; at 1.2 µM,-1%
same,growth inhibition,[11]; at 3.7 µM,-1%
same,growth inhibition,[11]; at 11.0 µM,-5%
same,growth inhibition,[11]; at 33.0 µM,-2%
same,growth inhibition,[11]; at 100.0 µM,1%
same,growth inhibition,[12]; at 1.2 µM,0%
same,growth inhibition,[12]; at 3.7 µM,0%
same,growth inhibition,[12]; at 11.0 µM,0%
same,growth inhibition,[12]; at 33.0 µM,-1%
same,growth inhibition,[12]; at 100.0 µM,2%
same,growth inhibition,[13]; at 1.2 µM,0%
same,growth inhibition,[13]; at 3.7 µM,-1%
same,growth inhibition,[13]; at 11.0 µM,-1%
same,growth inhibition,[13]; at 33.0 µM,-1%
same,growth inhibition,[13]; at 100.0 µM,4%
same,growth inhibition,[14]; [16],49%
same,growth inhibition,[14]; [17],96% (active)
same,growth inhibition,[14]; at 50.0 µM,19.1%
same,growth inhibition,[15]; at 1.2 µM,0%
same,growth inhibition,[15]; at 3.7 µM,-4%
same,growth inhibition,[15]; at 11.0 µM,-5%
same,growth inhibition,[15]; at 33.0 µM,-4%
same,growth inhibition,[15]; at 100.0 µM,9%
Oc1cccc2nc3ccccc3nc12,growth inhibition,[1]; at 1.2 µM,-55%
same,growth inhibition,[1]; at 3.7 µM,-46%
same,growth inhibition,[1]; at 11.0 µM,-30%
same,growth inhibition,[1]; at 33.0 µM,1%
same,growth inhibition,[1]; at 100.0 µM,88% (active)
same,growth inhibition,[2]; at 1.2 µM,-47%
same,growth inhibition,[2]; at 3.7 µM,-31%
same,growth inhibition,[2]; at 11.0 µM,6%
same,growth inhibition,[2]; at 33.0 µM,63%
same,growth inhibition,[2]; at 100.0 µM,96% (active)
same,growth inhibition,[3]; at 1.2 µM,-22%
same,growth inhibition,[3]; at 3.7 µM,-14%
same,growth inhibition,[3]; at 11.0 µM,6%
same,growth inhibition,[3]; at 33.0 µM,20%
same,growth inhibition,[3]; at 100.0 µM,91% (active)
same,growth inhibition,[4]; at 1.2 µM,-4%
same,growth inhibition,[4]; at 3.7 µM,-8%
same,growth inhibition,[4]; [16],-14%
same,growth inhibition,[4]; at 11.0 µM,5%
same,growth inhibition,[4]; at 33.0 µM,54%
same,growth inhibition,[4]; [17],73% (active)
same,growth inhibition,[4]; at 50.0 µM,65.4%
same,growth inhibition,[4]; at 100.0 µM,95% (active)
same,growth inhibition,[5]; at 1.2 µM,-48%
same,growth inhibition,[5]; at 3.7 µM,-44%
same,growth inhibition,[5]; [16],9%
same,growth inhibition,[5]; at 11.0 µM,-33%
same,growth inhibition,[5]; at 33.0 µM,24%
same,growth inhibition,[5]; [17],47%
same,growth inhibition,[5]; at 50.0 µM,68.5%
